Reference: PubChem BioAssay (NCATS)
Records with an inconclusive call do not appear. Where a call stands in place of a potency, no number is given. The source made the active and inactive calls. Calls come from the whole dose curve; as a rule, active = well fitted cell-killing curve with a large enough effect; inconclusive = small, poorly fitted or top-dose-only effect, or effect the other way; inactive = flat fitted curve, though single readings scatter.

system: OV90; test: Primary qHTS to identify gynecologic anti-cancer compounds using libraries of approved drugs and bioactive compounds (AID 1345084); settings: Gynecologic cancer cell panel viability, ATPlite luminescence, 48 h; series mostly up to 57.5 µM; note: nearly all actives have a fitted effect of over 55% in size
Summary of the method: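 Five-concentration response, 48 h; readout is ATP-driven luciferase luminescence.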

SMILES | Potency | activity change, negative = cytotoxicity
CC1CCC2C(C)(C)CC(C)(CO)C2(O)C1C(=O)O (stereo unspecified) | inactive | –
CC(C)(C)NCC(O)COc1cccc2c1CCCC2=O (stereo unspecified) | inactive | –
COC(=O)C1=CO[C@@H](O[C@@H]2O[C@H](CO[C@@H]3O[C@H](COC(=O)/C=C/c4ccc(O)cc4)[C@@H](O)[C@H](O)[C@H]3O)[C@@H](O)[C@H](O)[C@H]2O)[C@@H]2C(CO)=CC[C@H]12 | inactive | –
C=CC(C)(O)CC/C=C(\C)C(=O)OCC1OC(OC2CCC3(C)C(CCC4(C)C3CC=C3C5CC(C)(C)C(O)CC5(C(=O)O)CCC34C)C2(C)C)C(O)C(OC2OC(CO)C(O)C(OC3OC(CO)C(O)C(OC4OC(COC5OC(CO)C(O)C(O)C5O)C(O)C(O)C4O)C3O)C2O)C1O (stereo unspecified) | – | 12.5% [at 6.55 µM] (inactive)
COC1C=C([C@@H]2CC=C3[C@@]4(C)C(CC[C@]32C)[C@@]2(C)C=CC(=O)C(C)(C)C2C[C@H]4OC(C)=O)C(=O)O1 (stereo partly specified) | inactive | –
Cc1c(N2C(=O)c3ccc(C(=O)O)cc3C2=O)c(=O)n(-c2ccccc2)n1C | inactive | –
CC[C@H]1OC(=O)[C@H](C)[C@@H](OC2C[C@@](C)(OC)[C@@H](O)[C@H](C)O2)[C@H](C)[C@@H](OC2O[C@H](C)C[C@H](NC)[C@H]2O)[C@](C)(O)C[C@@H](C)CN(C)[C@H](C)[C@@H](O)[C@]1(C)O (stereo partly specified) | inactive | –
C=C1C2(CCC(=O)OC2(C)C)CC(OC(=O)/C(C)=C/C)C2(C)C13OC14C(=O)OC(C)(C(=O)C12C(=O)OC4C)C3OC(C)=O (stereo unspecified) | inactive | –
C=C1C(=O)OC2/C=C(\C)CC/C=C(\C(=O)O)CC/C=C(\C)CCC12 (stereo unspecified) | inactive | –
CC(C)c1nc(N(C)S(C)(=O)=O)nc(-c2ccc(F)cc2)c1/C=C/[C@@H](O)C[C@@H](O)CC(=O)O | inactive | –
C=C1C[C@]23C[C@H]1CC[C@H]2[C@@]12C=C[C@H](O)[C@@](C)(C(=O)O1)[C@H]2[C@@H]3C(=O)O | inactive | –
COC1C2=C(COC2=O)C2(C)CCCC(C)(CO)C2C1OC(=O)c1ccccc1 (stereo unspecified) | inactive | –
CC1CCCC2OC2C(=O)c2c(O)cc(O)cc2CC(=O)O1 (stereo unspecified) | inactive | –
C[C@@H]1C(=O)O[C@H]2CC34[C@H]5C[C@@H](C(C)(C)C)C36[C@@H](OC(=O)[C@@H]6O)O[C@@]4(C(=O)O5)[C@]21O (stereo partly specified) | inactive | –
CC(C)C(C#N)O[C@@H]1O[C@H](CO[C@@H]2OC[C@](O)(CO)[C@H]2O)[C@@H](O)[C@H](O)[C@H]1O (stereo partly specified) | inactive | –
CC[C@H]1OC(=O)[C@H](C)[C@@H](O[C@H]2C[C@@](C)(OC)[C@@H](O)[C@H](C)O2)[C@H](C)[C@@H](O[C@@H]2O[C@H](C)C[C@H](N(C)C)[C@H]2O)[C@@](C)(O)C[C@@H](C)[C@@H]2N[C@@H](COCCOC)OC([C@H]2C)[C@]1(C)O | inactive | –
CCc1cc2c(=O)c(-c3nc4ccccc4s3)coc2c(CN2CCCCC2)c1O | inactive | –
C=C1C(=O)OC2CC(C)=C(C(C)CCCO[C@@H]3O[C@H](CO)[C@@H](O)[C@H](O)[C@H]3O)C(O)C12 (stereo partly specified) | inactive | –
CCC(C)/C=C(C)/C=C/C1=CC2=C(Cl)C(=O)C(C)(OC(C)=O)C(=O)C2=CN1CCCC(=O)O (stereo unspecified) | inactive | –
CC(=O)OC[C@@]12[C@H](O)C[C@]3(C)C(=CCC4[C@@]5(C)CC[C@H](O[C@@H]6O[C@H](C(=O)O)[C@@H](O[C@@H]7O[C@H](CO)[C@@H](O)[C@H](O)[C@H]7O)[C@H](O)[C@H]6O[C@@H]6O[C@H](CO)[C@@H](O)[C@H](O)[C@H]6O)[C@](C)(CO)C5CC[C@]43C)[C@@H]1CC(C)(C)[C@@H](OC(C)=O)[C@@H]2O (stereo partly specified) | – | -1.56% [at 11.6 µM] (inactive)
COc1ccc([C@@H]2N[C@H](C(=O)O)Cc3c2[nH]c2ccccc32)cc1CN1CCN(c2ccccc2F)CC1 | inactive | –
CC1=CC(=O)CC(C)(C)C1(O)CCC(C)O (stereo unspecified) | inactive | –
COc1ccccc1[C@@H]1C2=C(CC(C)(C)CC2=O)Nc2n[nH]c(C(F)(F)F)c21 | inactive | –
CC(C)(OC1OC(CO)C(O)C(O)C1O)C1CCC(O)(CO)C2CC(O)C(C)(O)C2C1 (stereo unspecified) | inactive | –
CN1C(=O)c2ccccc2-n2c(nc3ccccc3c2=O)/C1=C/c1ccccc1 | inactive | –
CC(=O)OCC(=O)O[C@@H]1[C@H]2[C@@H](OC(=O)c3ccccc3)[C@@H](C)C[C@]2(O)[C@H](OC(C)=O)C2(C)[C@H]3CC(C)(C)C(=O)[C@@H]3CC1(OC(C)=O)[C@@H]2OC(C)=O (stereo partly specified) | inactive | –
